Assay outcomes: PubChem, Sanford-Burnham Center for Chemical Genomics
Shown are actives, neighbours in structure and some others; about 4% of the full set was active somewhere.
TIM10 inh = growth inhibitors of isogenic TIM10 control yeast, primary screen, counter-screen for tim10-1 yeast inhibitor project, luminescence, uHTS. inhibition, % at 10 µM. S. cerevisiae TIM10 strain growth, BacTiter-Glo luminescence, 24 h. actives 1.4% (n = 330,000);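 active = inhibition of 40% or more at the single tested concentration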;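 note: wild-type TIM10 isogenic control strain grown at permissive 25 °C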
NALP1 inh = NALP1 inflammasome inhibitors in reconstituted yeast, colorimetric, S. cerevisiae, triplicate retest | AID 2071, 2009 | inhibition, % at 10 µM | actives 0.61% (n = 280,000) | S. cerevisiae NALP1/ASC/caspase-1 growth, X-gal OD620, 72 h; in the data active = inhibition mostly above about 24%, no sharp cut-off; inactive = mostly below about 32%
tim10-1 inh = growth inhibitors of tim10-1 mutant yeast, primary screen, luminescence, uHTS. S. cerevisiae tim10-1 ts strain growth, BacTiter-Glo, 24 h. inhibition, % at 20 µM. actives 2.2% (n = 330,000). AID 463190, 2010;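 active = inhibition of at least 40%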;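 note: mutant grown at 25 °C; 0% = DMSO wells with yeast and 100% = wells holding no yeast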
tim23-1 inh = growth inhibitors of tim23-1 mutant yeast, primary screen, luminescence, uHTS | S. cerevisiae tim23-1 growth, BacTiter-Glo luminescence, 24 h | inhibition, % at 20 µM | AID 463212, 2010 | actives 1.3% (n = 330,000);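 active = growth inhibition of the mutant yeast at or above 50%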;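 note: temperature-sensitive mutant grown at 25 °C; plate controls were DMSO-treated mutant yeast for no effect and medium wells lacking yeast for full effect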
NLRP3 yeast inh = NALP3 inflammasome inhibitors in reconstituted yeast, primary screen, luminescence, uHTS; Yeast reconstituted NLRP3/ASC/caspase-1, beta-gal luminescence, 24 h; inhibition, % at 10 µM; actives 0.39% (n = 330,000); AID 2825, 2010;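 active = inhibition of 50% or more; inactive = inhibition below 50%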;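 note: plate controls were induced DMSO wells for no effect and uninduced yeast grown without galactose for full effect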
NALP3 confirm = NALP3 inhibitors retested in yeast, confirmation, luminescence, single concentration; inhibition, % at 10 µM; actives 81% (n = 1,300); shares compounds with NLRP3 yeast inh; yeast expressing human NALP3; in the data active = inhibition above about 48%
Casp1-ASC yeast = CASP1-PYCARD signaling inhibition in yeast, confirmatory test, counterassay for NLRP3 inhibitor program, one-dose. yeast expressing Caspase-1-ASC, luminescence counter screen. actives 66% (n = 1,000). inhibition, % at 10 µM. shares compounds with NLRP3 yeast inh
NALP3 yeast rt = NALP3 inhibitors in yeast, repeat test, confirmation, luminescence, single concentration, retest; shares compounds with NLRP3 yeast inh; yeast expressing human NALP3, luminescence read-out; inhibition, % at 10 µM; actives 53% (n = 1,000)
Active calls of the source: *; · = no result shown; ! = not active in a repeat. Cut-off read from the data, not from the text of the source, unless noted: active = inhibition above about 50%; inactive = the rest.

SMILES | TIM10 inh | NALP1 inh | tim10-1 inh | tim23-1 inh | NLRP3 yeast inh | NALP3 confirm | Casp1-ASC yeast | NALP3 yeast rt
Cc1cc(C)cc(NC(=O)CSc2nnc(CNC(=O)c3ccco3)n2C)c1 | 14 | · | -8 | 14 | 10 | · | · | ·
Cc1cccc(S(=O)(=O)N2CCn3cccc3C2C)c1 (centres undefined) | 7 | · | 18 | 31 | -2 | · | · | ·
c1ccc2c(c1)Cn1c-2nc2ccccc21 | 35 | · | 14 | 30 | 70* | 73* | 84* | 77*
Cc1cc(Cl)c2oc(C(=O)N(C)Cc3ccon3)c(C)c2c1 | -1 | 42* | 29 | 42 | 50* | 48* | 41 | 47
Oc1c(C=Nc2ccccc2)sc(=S)n1Cc1ccccc1 | 9 | -9 | 10 | 0 | 14 | · | · | ·
O=c1[nH]c(NCCO)nc2c1C1(CCCC1)Cc1ccccc1-2 | 4 | 6 | 20 | 10 | 16 | · | · | ·
NC(=O)CN1C(=O)C(=O)N(Cc2cccc(C(F)(F)F)c2)C1=O | -8 | 21 | 0 | 7 | 6 | · | · | ·
CCN(CC)c1ccc2nc3ccccc3[n+](CC)c2c1 | 27 | 28 | 29 | 21 | 67* | 73* | 44 | 57*
CCOC(=O)c1ccc2c(c1)nc(COc1ccc(OC)cc1)n2CC | -4 | -34 | 13 | 14 | 61* | 61* | 42 | 50
Cc1ccc(N/N=C2\CS(=O)(=O)N(C)c3ccsc32)cc1 | -4 | 26 | 30 | 44 | 13 | · | · | ·
O=C(c1ccccc1)c1cccc(C(=O)c2ccccc2)c1 | -3 | · | 11 | 29 | 56* | 58* | 54* | 51*
Cc1ccc(-c2c[n+](Cc3ccc(Cl)c(Cl)c3)c3n2CCC3)cc1 | -5 | 0 | 2 | -3 | 4 | · | · | ·
O=C(NCCc1ccccc1)C1CCN(S(=O)(=O)c2cccs2)CC1 | 3 | -6 | 0 | 12 | 5 | · | · | ·
CCN1CCN(C(=O)/C(C#N)=C/c2ccc(OC(F)F)cc2)CC1 | 1 | 14 | 9 | -12 | 10 | · | · | ·
CC(C)(c1cc(Br)c(O)c(Br)c1)c1cc(Br)c(O)c(Br)c1 | 22 | · | -64 | 4 | 53* | 49* | · | ·
CN1CCc2cccc3c2[C@H]1Cc1ccc(O)c(O)c1-3 | -17 | 101* | 1 | -10 | 52*! | 59* | 24 | 28
CCN(CC)C(CNS(=O)(=O)c1ccc(Cl)cc1)c1ccccc1 (centres undefined) | 11 | 16 | 9 | 18 | 10 | · | · | ·
N#C/C(=C\c1cccn1-c1ccccc1)C(=O)NC1CCCCC1 | 30 | · | 34 | 38 | 17 | · | · | ·
CCCSc1nsc(NC(=O)Nc2ccc(F)cc2F)n1 | -1 | 19 | 33 | 25 | 51* | 51* | 23 | 36
CCc1nc(N2CCN(C(C)=O)CC2)c2c3c(sc2n1)CC(C(C)(C)C)CC3 (centres undefined) | 2 | 20 | 16 | 35 | 15 | · | · | ·
CC[N+](C)(C)CC/C=C1/c2ccccc2Sc2ccc(Cl)cc21 | -13 | 12 | 11 | -10 | 11 | · | · | ·
Nc1ccc(Br)cc1-c1nc2ccccc2[nH]c1=O | 0 | -1 | -45 | 8 | 54* | 24 | · | ·
NC(=O)CC(NC(=O)Cc1ccc(Br)cc1)c1ccc(N2CCC(Cc3ccccc3)CC2)c([N+](=O)[O-])c1 (centres undefined) | 12 | · | 8 | 5 | 51* | 80* | 18 | 4
Cc1ccc(C(=O)/C=C/c2ccccc2)o1 | 12 | -14 | 24 | 28 | 22 | · | · | ·
OC(CN1C2=NCCN2c2ccccc21)c1ccc2c(c1)OCO2 (centres undefined) | 9 | 8 | -4 | -2 | 57* | 82* | 45 | 40
SMILES | TIM10 inh | NALP1 inh | tim10-1 inh | tim23-1 inh | NLRP3 yeast inh | NALP3 confirm | Casp1-ASC yeast | NALP3 yeast rt
CC1CCCN(S(=O)(=O)c2cccc(C(=O)NCC3CCCO3)c2)C1 (centres undefined) | -8 | · | 3 | 14 | -1 | · | · | ·
Cc1ncsc1C(=O)N1CCCC(CNS(=O)(=O)c2cccs2)C1 (centres undefined) | -12 | 3 | -18 | 8 | 10 | · | · | ·
Cc1ccc(S(=O)(=O)NC(CC(C)C)C(=O)NCCCn2nc(C)cc2C)cc1 (centres undefined) | 4 | · | 5 | 4 | -7 | · | · | ·
CCNc1nc(NCC)nc(NS(=O)(=O)c2ccc(N)cc2)n1 | 13 | 10 | -8 | 5 | 25 | · | · | ·
CN1C(=O)c2cccc(NC(=O)Cc3ccccc3)c2C1=O | -23 | 28 | 16 | 9 | 50* | 50* | 60* | 36
COC(=O)c1ccc(Oc2ccc(S(=O)(=O)N3CCCCC3)cc2N)cc1 | 2 | 56* | 13 | 21 | 88* | 94* | 93* | 88*
C[C@@H]1COC(=O)[C@@H](CC(=O)OC(C)(C)C)C/C=C\C[C@H](CC(=O)N(CCO)Cc2ccccc2)C(=O)N1 | 1 | · | 8 | 13 | 17 | · | · | ·
CCCC(=O)NC(=S)NNC(=O)c1ccc([N+](=O)[O-])cc1 | 9 | -40 | 19 | 12 | 11 | · | · | ·
Oc1ccc(N=Cc2ccc(OCc3ccccc3)cc2)cc1 | -3 | 8 | 0 | 9 | 51* | 31 | · | ·
CCSc1nnc(NC(=O)c2ccccn2)s1 | 17 | 24 | 32 | 6 | 55* | 61* | · | ·
O=C(N/N=C/C(Cl)=C\c1ccccc1)c1ccco1 | -37 | 4 | -98 | 33 | 59* | 61* | 74* | 56*
CC(=O)Nc1cccc(-c2nc3ccccc3s2)c1 | 8 | 4 | 16 | 39 | 54* | 46 | · | ·
CCN1C(=O)CC(Sc2ccccc2C(=O)O)C1=O (centres undefined) | 4 | 2 | -15 | 14 | 20 | · | · | ·
Cc1[nH]c2ccccc2c1C(=O)/C=C/c1ccccc1Cl | 31 | 7 | -5 | 19 | 61* | 22 | · | ·
CCCn1nnc(NC(=O)Cc2ccccc2)n1 | 2 | 14 | 11 | 16 | 14 | · | · | ·
CC(=O)Oc1ccc2occ(C(=O)c3cccs3)c2c1 | 29 | -14 | -29 | 0 | 75* | 88* | 81* | 77*
CCN(CC)S(=O)(=O)c1ccc(S(=O)(=O)N2CCN(C(=O)c3ccco3)CC2)cc1 | -5 | 27 | 8 | -1 | -8 | · | · | ·
OC(c1ccc(Cl)cc1)c1nccc2ccccc12 (centres undefined) | -5 | 12 | 24 | 22 | 58* | 67* | 65* | 47
COC(=O)c1ccc(OC(=O)C2CSC3(C)CCC(=O)N23)cc1 (centres undefined) | -2 | · | 4 | -2 | 1 | · | · | ·
